RORg inh: inhibitors of mouse ROR gamma transcriptional activity | hit rate 5.4% among 310,000 | Drosophila S2 Gal4-RORgamma UAS-luciferase reporter, 20 h | Potency, µM (doses to about 53.6 µM), without a hit: at the top dose activity change, negative = inhibition, most hits filed as inhibitors; also: nearly all actives have a fitted effect of over 60% in size
Target sequence (P51450 whole entry, looked up, the tested form may be a part): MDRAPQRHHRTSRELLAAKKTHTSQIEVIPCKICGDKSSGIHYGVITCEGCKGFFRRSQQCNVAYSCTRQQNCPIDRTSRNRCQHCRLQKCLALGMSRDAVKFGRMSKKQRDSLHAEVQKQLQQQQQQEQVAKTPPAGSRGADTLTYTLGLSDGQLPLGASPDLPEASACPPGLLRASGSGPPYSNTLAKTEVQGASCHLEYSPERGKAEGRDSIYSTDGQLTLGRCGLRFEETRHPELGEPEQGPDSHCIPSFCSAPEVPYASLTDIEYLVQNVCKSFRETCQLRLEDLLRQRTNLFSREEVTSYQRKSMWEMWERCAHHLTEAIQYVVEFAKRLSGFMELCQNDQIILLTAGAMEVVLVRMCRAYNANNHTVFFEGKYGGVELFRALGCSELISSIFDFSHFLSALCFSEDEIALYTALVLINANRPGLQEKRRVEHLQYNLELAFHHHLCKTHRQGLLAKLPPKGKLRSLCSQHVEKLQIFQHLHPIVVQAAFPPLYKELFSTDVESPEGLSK
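Drosophila S2 cells stably expressing Gal4-DBD/mouse RORγ fusion under metallothionein promoter plus UAS-luciferase; compound 1 h, then 700 uM CuSO4 induction for 20 h at ambient temperature; inhibition read as reduced luminescence.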
TDP1 cell noCPT: qHTS for Inhibitors of human tyrosyl-DNA phosphodiesterase 1 (TDP1): qHTS in cells in absence of CPT. DT40 Tdp1-/- hTDP1 cells, no CPT, ATP luminescence, 48 h. Potency, µM (doses to about 46.2 µM), for inactives: at the top dose activity change, negative = growth inhibition, most hits filed as inhibitors. hit rate 15% among 420,000. AID 686978, 2013; also: nearly all actives have a fitted effect of over 55% in size
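Chicken DT40 Tdp1-/- cells complemented with human TDP1, screened without camptothecin (DMSO vehicle only), 400 cells/well. Compounds pin-transferred, cells incubated at 37 °C for at least 48 hr. Growth read as ATP-dependent luminescence (CellTiter-Glo, 30 min at RT).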
VP16 counter: counter-screen for ROR gamma inhibitors: Gal4-VP16 reporter. Drosophila S2 Gal4-VP16 UAS-luciferase, luminescence, 20 h. Potency, µM (series often up to 53.6 µM), inactives show at the top dose activity, negative = inhibition, actives largely listed as inhibitors. hit rate 3.5% among 310,000. AID 2546;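 also: Gal4-VP16 expression switched on by copper sulfate through the metallothionein promoter; nearly all actives have a fitted effect of over 50% in size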
DT40 TDP1 CPT: growth inhibition of DT40 Tdp1-/-;hTDP1 cells with camptothecin (screen for TDP1 inhibitors). AID 686979. hit rate 12% among 420,000. Potency, µM (highest dose often 46.2 µM), for the others: at the highest dose activity change, negative = growth inhibition, usual class: inhibitors. chicken DT40 Tdp1-/-;hTDP1 cells + 20 nM CPT, ATP luminescence, 48 h; also: nearly all actives have a fitted effect of over 55% in size
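Cell growth measured by CellTiter-Glo luminescence after a minimum 48 h, 37 C compound exposure with 20 nM CPT in Tdp1-knockout DT40 cells stably expressing hTDP1, seeded 400/well; qHTS titration format.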
TDP1 inh: blocks human tyrosyl-DNA phosphodiesterase 1; Potency, µM (highest dose often 130 µM), for inactives: at the top dose activity change, negative = inhibition, most hits filed as inhibitors; recombinant TDP1, AlphaScreen DNA substrate cleavage; hit rate 0.28% among 350,000; also: nearly all actives have a fitted effect of over 40% in size
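Steps: enzyme plus compound, 15 min RT; add biotin/phosphotyrosine-FITC oligonucleotide (15 nM final), react 5 min; add donor/acceptor beads (10 ug/ml final), 10 min; read AlphaScreen. Tdp1 at 1 nM final.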
* = called active by the depositor; u = inconclusive; x = not tested or not shown; [ ] = dose if it differs, or a comment. An excerpt weighted towards active compounds, which were near 19% of everything screened. Calls follow the shape of the dose curve; as a rule, active = well fitted curve in the direction sought with a large enough effect; inconclusive = small, poorly fitted or top-dose-only effect, or another doubt; inactive = no such curve, though single readings can be large; an effect the other way counts as inactive or inconclusive. % is scaled to controls: 0 for no effect and ±100 for the full control effect; potency is read from the fitted curve at half-maximal effect.

SMILES	RORg inh	TDP1 cell noCPT	VP16 counter	DT40 TDP1 CPT	TDP1 inh
COc1ccc(/C=C2\SC(=O)N(CC(=O)NNC(=O)c3ccccc3O)C2=O)cc1OC	25%	u	u	-5%	0%
CCOC(=O)c1cccc(NC(=O)Cn2c(=O)c3cccn3c3ccccc32)c1	x	u	x	u	6%
Cc1ccc(S(=O)(=O)N2CCN(C(=O)C3CCN(C(=O)c4ccc(F)cc4)CC3)CC2)c(C)c1	x	10µM*	x	u	2%
CCOc1ccccc1NC(=O)CN1C(=O)COc2ccccc21	14%	-6%	-3%	0%	x
CC1(CCc2ccc3c(c2)OCO3)NCCc2c1[nH]c1ccccc21 (stereo not drawn)	-4%	18µM*	1%	u	x
Cc1ccc(C(=O)OC/C(O)=C(\C#N)c2nc3ccccc3[nH]2)cc1S(=O)(=O)N1CCOCC1	u	7.3µM*	u	5.8µM*	6%
O=C(Nc1ccc(-c2noc(-c3ccccc3F)n2)cc1)c1cccs1	1%	u	-4%	u	-2%
CCCn1c(N)c(C(=O)CSc2nc3ccccc3c(=O)n2Cc2ccccc2)c(=O)[nH]c1=O	5µM*	-19%	u	3%	1%
S=C(NCc1ccco1)Nc1ccc(Oc2ccccc2)cc1	6.3µM*	u	u	u	6%
CCNc1nc(NC(C)C)nc(SCCOc2ccc(C)cc2)n1	-30%	23µM*	u	16µM*	-4%
O=C1c2ccccc2C(=O)N1CCCCN(C(=O)c1cccc([N+](=O)[O-])c1)c1ccc(Cl)cc1	17%	16µM*	-4%	21µM*	6%
COc1ccc(Nc2cc(C(=O)NC3CCC(C)CC3)c3ccccc3n2)cc1OC (stereo not drawn)	x	u	x	u	2%
CCCCCCCCN1C(=O)[C@H](CC(=O)NCc2cccc(C(F)(F)F)c2)C[C@@]2(C(=O)OCC)CCC=C12	x	13µM*	x	u	x
COc1cc(/C=N/NC(=O)c2ccc(CN3c4cccc5cccc(c45)S3(=O)=O)cc2)cc(OC)c1O	5%	16µM*	-1%	u	-6%
O=C(O)COc1ccccc1/C=C1\SC(=S)N(NC(=O)c2ccccc2O)C1=O	x	-16%	x	-7%	-15%
COc1ccc(N2CCN(CC(=O)Nc3cccc(S(=O)(=O)N4CCOCC4)c3)CC2)cc1	11%	9.2µM*	-8%	u	2%
Nc1nc(/C=C/c2ccc(F)cc2)nc(-c2ccccc2O)n1	-36%	-29%	-26%	u	-3%
CCN1C(=O)[C@H]2[C@@H](c3ccc(-c4ccccc4)cc3)N[C@@](Cc3ccccc3)(C(=O)OC)[C@H]2C1=O	x	18µM*	x	u	-7%
CCCCNC(=O)COC(=O)c1ccc(Cl)c(S(=O)(=O)N2CCCC2)c1	8%	-1%	-4%	-2%	x
COc1cc2c(cc1OC)C(c1cccc([N+](=O)[O-])c1)N(C(=O)c1ccccc1C(=O)O)CC2 (stereo not drawn)	-2%	-4%	-2%	1%	2%
O=C(Nc1cccc(-n2cccn2)c1)C1CCCN(Cc2cc3ccccc3[nH]2)C1 (stereo not drawn)	0%	u	-13%	16µM*	x
O=C(O)CCCNC(=O)/C(=C\c1ccc(Cl)cc1)NC(=O)c1ccccc1Br	4%	1%	-4%	-21%	-2%
COc1ccccc1CNC(=O)c1ccc(-c2ccccc2)cc1	-16%	-18%	-13%	12%	3%
CCCn1c(N)c(N(CCOC)C(=O)c2ccc(F)cc2F)c(=O)[nH]c1=O	-16%	-13%	7%	-6%	x
COc1ccc(/C=C/C(=O)Nc2cccc(S(=O)(=O)NC3=NCCCCC3)c2)cc1OC	x	8.2µM*	x	15µM*	4%
SMILES	RORg inh	TDP1 cell noCPT	VP16 counter	DT40 TDP1 CPT	TDP1 inh
COc1ccc(NS(=O)(=O)c2cc(NC(=O)C3=NN(c4ccccc4)C(=O)CC3)ccc2OC)cc1	x	0.18µM*	x	u	1%
Cc1ccc(S(=O)(=O)N2CCN(C(=O)CN3CCCC3)C2)cc1	u	6%	20%	-10%	-1%
CCN(CC)S(=O)(=O)c1cc(NC(=O)CSc2nc3c(cc2C#N)C(=O)CC(C)(C)C3)ccc1C	15%	18µM*	24%	u	6%
COc1cc2c(cc1OC)C(COc1ccc3c(C)cc(=O)oc3c1)N(C(=O)c1cccc(OC)c1OC)CC2 (stereo not drawn)	x	23µM*	x	u	-6%
CCCOc1ccc(-c2nnn(CC(=O)c3ccc4c(c3)OCCO4)n2)cc1	u	-16%	-4%	-7%	2%
COc1ccnc2c1c(=O)n(Cc1c(F)cccc1Cl)c(=O)n2C	-5%	u	u	u	8%
CCCN1CCC(=O)N(C(CSc2ccc(C)cc2)CC(C)C)CC1 (stereo not drawn)	38%	x	-1%	x	10%
CS(=O)(=O)Nc1cccc(NC(=O)C2Cc3c(-c4cccc(F)c4)ccnc3O2)c1 (stereo not drawn)	x	3.3µM*	x	5.2µM*	x
CCNC(=O)C1(C)CCN(Cc2ccc(OC(F)(F)F)cc2)C1 (stereo not drawn)	x	-26%	x	-24%	x
O=C(Nc1ccc2nn(-c3ccccc3)nc2c1)c1ccc2c(c1)OCCO2	18%	7.3µM*	-20%	u	-2%
CCCn1c(SCC(=O)N2CC(=O)Nc3ccccc32)nc2ccccc21	-30%	u	1%	6%	-1%
Oc1c(N=NC(=S)Nc2ccccc2F)c2ccccc2n1Cc1ccccc1F	2.5µM*	7.3µM*	4µM*	16µM*	11%
O=C(Nc1ccc(S(=O)(=O)NCc2ccco2)cc1)C1CCCCC1	u	-22%	-15%	-10%	-8%
CCC(C(=O)NC1CCCCC1)n1nc(C)c2sc3ccccc3c2c1=O (stereo not drawn)	x	9.2µM*	x	10µM*	9%
C=CCC[C@@H](Cc1ccc(F)cc1)C(=O)OC[C@@H](NC(=O)[C@H](CC=C)CC(=O)NCCO)C(C)(C)C	x	u	x	u	2%
O=C(CN1CCOCC1)NN=C(c1ccccc1)c1ccccc1	35%	u	-3%	7%	x
Cc1ccc(NC(=O)C(NC2CCCC2)c2ccccc2)cc1Cl (stereo not drawn)	-33%	16µM*	1%	u	-3%
COc1ccc(NCc2nc3ccccc3n2CCOc2ccccc2C)cc1	x	u	x	18µM*	15%
COc1ccc(CCNC(=S)NC(=O)c2ccc(Br)cc2)cc1OC	13µM*	u	u	u	8%
CC(C)(C)c1cc(CN2CCN(CCO)CC2)cc(C(C)(C)C)c1O	2%	21µM*	-10%	13µM*	0%
O=Cc1cn(-c2ccccc2)nc1-c1ccc(F)cc1	32%	21µM*	-2%	u	x
CC(C)CC(=O)NC(NC(=S)Nc1ccccc1)C(Cl)(Cl)Cl (stereo not drawn)	17%	u	5%	u	0%
